Source: PubChem BioAssay (National Center for Advancing Translational Sciences (NCATS))
In the library only some 2.7% were active in any assay of this set; here they are far more common.
Nrf2 inh – Nrf2 qHTS screen for inhibitors; hit rate 2.1% among 360,000; A549 ARE-Fluc reporter, luciferase luminescence, 18-24 h; Potency, µM (series often up to 46 µM), without a hit: at the top dose activity change, negative = inhibition, most hits filed as inhibitors; note: potency is the fitted concentration of half-maximal effect; % is set by controls: 0 for no effect and ±100 for the full control effect; nearly all actives have a fitted effect of over 60% in size
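In this cell-based qHTS, ARE-driven firefly luciferase in A549 cells reports Nrf2 activity; the luminescent signal after BugLite lysis is the measured value, with a prior CellTiter-Fluor read for cell health.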
ALOX12 inh – Primary qHTS assay for inhibitors of human arachidonate 12S-lipoxygenase (ALOX12): Round 2; Polyunsaturated fatty acid lipoxygenase ALOX12 (Homo sapiens), P18054; purified 12hLO, xylenol orange hydroperoxide absorbance; Potency, µM (highest dose often 108 µM), without a hit: at the top dose activity change, negative = inhibition, actives largely listed as inhibitors; hit rate 1.1% among 580,000; AID 1671190, 2021; note: potency is the fitted concentration of half-maximal effect; % is set by controls: 0 for no effect and ±100 for the full control effect
Target sequence (P18054 whole entry, looked up): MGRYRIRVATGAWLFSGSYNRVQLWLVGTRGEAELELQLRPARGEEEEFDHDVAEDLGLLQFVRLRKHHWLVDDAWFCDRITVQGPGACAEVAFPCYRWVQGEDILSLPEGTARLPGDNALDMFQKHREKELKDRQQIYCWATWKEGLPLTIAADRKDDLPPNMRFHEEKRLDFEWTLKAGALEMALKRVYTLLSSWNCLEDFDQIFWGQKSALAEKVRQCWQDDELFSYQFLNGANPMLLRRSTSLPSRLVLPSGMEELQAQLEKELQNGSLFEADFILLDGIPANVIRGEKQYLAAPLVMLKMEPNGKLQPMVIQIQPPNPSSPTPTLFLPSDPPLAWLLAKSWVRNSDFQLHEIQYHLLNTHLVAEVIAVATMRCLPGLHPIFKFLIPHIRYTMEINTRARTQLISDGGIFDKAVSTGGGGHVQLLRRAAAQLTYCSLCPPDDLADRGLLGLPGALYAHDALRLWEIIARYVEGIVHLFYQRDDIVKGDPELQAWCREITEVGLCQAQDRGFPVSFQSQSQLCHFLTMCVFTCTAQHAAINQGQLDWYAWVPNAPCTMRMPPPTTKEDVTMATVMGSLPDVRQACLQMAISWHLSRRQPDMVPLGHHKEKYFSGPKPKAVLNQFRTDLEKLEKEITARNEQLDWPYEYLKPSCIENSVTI
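Purified human 12hLO at 150 nM in 25 mM Hepes, 0.01% Triton X-100, pH 7.0, preincubated 15 min at room temperature with compound. Reaction started with 40 uM arachidonic acid, 30 min at room temperature. Hydroperoxide measured by Fe-xylenol orange, 573/405 nm absorbance ratio.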
ERG Ets-DNA blk – qHTS for Small Molecule Inhibitors of the ERG Ets/DNA interaction; AID 624246, 2012; Potency, µM (series often up to 76.9 µM), without a hit: top-dose FP activity, negative = inhibition, hits mostly inhibitors; hit rate 0.028% among 370,000; Transcriptional regulator ERG (Homo sapiens), P11308; fluorescence polarization, His-ERG Ets domain / labelled DNA; active = well fitted inhibition curve with a large enough effect in the polarisation, with a control signal flat; inconclusive = small, poorly fitted or top-dose-only effect, or effect the other way, or a change in a side signal; inactive = no such curve, though single readings can be large or run the other way; the % refers to the polarisation;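 note: polarization taken with two DNA probes labelled with fluorescein and Texas red; potency is the fitted concentration of half-maximal effect; % of control where 0% means no effect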
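His-tagged ERG Ets domain (1 uM in the protein solution; 300mM KCl, 50mM Tris-HCl, 1mM EDTA, 1mM DTT, pH 7.5) received compound, then a probe mix of 5 nM fluorescein-DNA and 100nM Texas-615-DNA. Fluorescence polarization was read for both dyes.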
Nrf2 ARE act – qHTS of Nrf2 Activators; AREc32 ARE-luciferase reporter (MCF7-derived line), luminescence, 24 h; Potency, µM (series often up to 46.1 µM), inactives show at the top dose activation, actives largely listed as activators; hit rate 0.31% among 410,000; note: potency is the fitted concentration of half-maximal effect; % of control where 0% means no effect; nearly all actives have a fitted effect of over 65% in size
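AREc32_Fluc, 1000 cells/well, OPTI-MEM + 5% FBS, o/n 37 deg C 5% CO2; 23 nL cpd by pin tool, 24 hr; Steady-Glo 30 min RT, luminescence.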
LDHA inh – qHTS assay for inhibitors of human lactate dehydrogenase. purified LDHA, NADH/diaphorase-resazurin fluorescence; hits give low values. activity change, % (values are at about 110 or 230 µM). hit rate 0.15% among 480,000. AID 1347041, 2019; in the data active = activity change below about -30%; inconclusive = mostly about -25% to -30%;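 note: plate controls were DMSO wells for no effect and wells without enzyme for full effect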
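Human LDH5 (2 nM) was incubated with 0.06 mM NADH and 0.2 mM pyruvate for 5 min at room temperature in Tris pH 7.4. Remaining NADH was coupled through diaphorase/resazurin, and resorufin fluorescence was read at 0 and 20 min.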
A549 viability – Nrf2 qHTS screen for inhibitors: counterscreen for cytotoxicity; A549 ARE-Fluc cells, CellTiter-Fluor viability, 18-24 h; Potency, µM (doses to about 46 µM), for the others: top-dose activity change, negative = cytotoxicity, hits mostly inhibitors; hit rate 0.16% among 390,000; AID 504648, 2011; note: potency is the fitted concentration of half-maximal effect; % is set by controls: 0 for no effect and ±100 for the full control effect
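Cytotoxicity counterscreen: CellTiter-Fluor fluorescence was measured in A549 ARE_Fluc cells after 18-24 h of compound exposure in a concentration series. The subsequent BugLite luminescent read reports ARE-luciferase activity.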
* marks the source's active call; other numbers are inactive results; ? = inconclusive; nt = no result given; ! = not active in a repeat; [ ] = another dose, or the depositor's remark. Unless noted, calls come from the whole dose curve; as a rule, active = well fitted curve in the direction sought with a large enough effect; inconclusive = small, poorly fitted or top-dose-only effect, or another doubt; inactive = no such curve, though single readings can be large; an effect the other way counts as inactive or inconclusive.

SMILES	Nrf2 inh	ALOX12 inh	ERG Ets-DNA blk	Nrf2 ARE act	LDHA inh	A549 viability
O=C(Cn1nc(-c2ccc(F)cc2)ccc1=O)NC1CCCc2c1[nH]c1ccccc21 (stereo not drawn)	nt	35.5µM*	nt	nt	nt	nt
OC(CNCc1ccc2ccccc2c1)c1ccccc1 (stereo not drawn)	nt	-8.9%	nt	nt	0.4	nt
Cc1ccc(NS(=O)(=O)c2ccc(-n3cccn3)cc2)cc1F	14.6µM*	-31.0%	-8.1%	-0.2%	-10.7	-1.8%
Cc1cccc(OCc2nnc(SCC(=O)N(c3ccccc3)C3CCS(=O)(=O)C3)o2)c1 (stereo not drawn)	20.6µM*	7.0%	1.8%	1.7%	-14.6	-12.6%
O=C1c2cccc3cccc(c23)C(=O)N1CCCN(C(=O)c1cccs1)c1cccc(F)c1	?	4.4%	1.1%	3.16µM*	-3.4	0.4%
Cc1cc(N2CCN(C(C(=O)O)c3c[nH]c4cc(Cl)ccc34)CC2)nc2ccccc12 (stereo not drawn)	nt	17.8µM*	nt	nt	0.3	nt
O=C1ON=C(c2ccc([N+](=O)[O-])cc2)/C1=C/c1ccccc1O	0.7%	?	5.3%	2.3%	-42.6*	5.0%
O=C(c1ccc(F)cc1)N1CCN2C(=O)c3ccccc3C12c1ccc(Cl)cc1 (stereo not drawn)	-8.8%	-1.6%	0.9%	0.5%	-4.8	2.8%
N#Cc1nc(COc2cccc(Cl)c2)oc1NCc1ccc2c(c1)OCO2	nt	12.6µM*	nt	nt	-0.1	nt
CCOC(=O)C1CCN(S(=O)(=O)CCNC(=O)c2ccccc2)CC1	-18.0%	16.6%	-5.5%	0.0%	-3.6	-4.8%
Nc1cccc(OCC2CCCO2)c1 (stereo not drawn)	nt	7.08µM*	nt	nt	7.3	nt
CCCCNC(=O)COC(=O)c1ccc(C)c(NC(=O)c2ccco2)c1	7.0%	5.0%	-7.2%	3.4%	-7.6	6.3%
CCOc1ccc(S(=O)(=O)NC(C)(C)C)cc1-c1nc2c(C(C)(C)C)nn(C)c2c(=O)[nH]1	20.6µM*	-8.1%	nt	-1.6%	-0.8	?
CC(C)(C)C(=O)NC(=S)NNC(=O)c1ccc(Cl)cc1Cl	8.2µM*	?	-7.4%	0.1%	-7.9	?
COC(=O)C1=C(C)Nc2[nH]c(=S)[nH]c(=O)c2C1c1ccc(OC)cc1 (stereo not drawn)	-11.8%	25.1µM*	1.1%	-0.5%	-6.0	-0.3%
Cc1ccc(S(=O)(=O)NCC(=O)OCc2coc(-c3cccs3)n2)cc1C	nt	-2.5%	nt	nt	-9.0	nt
O=C(C1CCCN(S(=O)(=O)c2cccc3nsnc23)C1)N1CCCCCC1 (stereo not drawn)	-15.5%	-2.7%	0.8%	0.2%	-6.9	0.7%
Cc1nn(-c2ccc(Cl)nn2)c2c1C(c1ccc(OCC(N)=O)cc1)CC(=O)N2 (stereo not drawn)	nt	-9.6%	nt	nt	3.3	nt
Cn1nc(-c2ccc(Cl)cc2)nc2c(=O)n(C)c(=O)nc1-2	-123.6%	nt	nt	nt	24.7	8.2µM*
CC(C)c1nnc2sc(-c3cc4ccccc4[nH]3)nn12	nt	?	nt	nt	0.4	nt
COc1cccc(CNC[C@H]2O[C@H](Cc3cc(-c4ccccc4)on3)CC[C@@H]2O)c1	nt	9.8%[176 µM]	nt	nt	nt	nt
COc1ccc2oc(C(=O)OC(C)C#N)c(C)c2c1 (stereo not drawn)	nt	?	nt	nt	2.0	nt
COC(=O)C1=C(N)OC2=C(C(=O)CC(C)(C)C2)C1c1ccc(Cl)cc1Cl (stereo not drawn)	nt	-28.8%	nt	nt	-3.3	nt
O=C(Nc1ccccc1)c1cc2ccccc2c(=O)s1	-7.8%	-8.7%	-12.0%	10µM*	-7.0	-5.4%
Cc1ccc(C(=O)COC(=O)c2ccc(O)cc2)s1	nt	?	nt	nt	1.3	nt
SMILES	Nrf2 inh	ALOX12 inh	ERG Ets-DNA blk	Nrf2 ARE act	LDHA inh	A549 viability
Cc1ccc(C2NC(=O)N(CC(=O)Nc3ccc(Br)cc3F)C3=C2C(=O)OC3)cc1 (stereo not drawn)	nt	8.91µM*	nt	nt	nt	nt
O=Cc1ccc(-c2ccc(Br)cc2F)o1	nt	-17.7%	nt	nt	2.1	nt
NS(=O)(=O)c1ccc(Nc2c([N+](=O)[O-])cncc2[N+](=O)[O-])cc1	16.4%	40.4%	14.3%	2.4%[9.22 µM]	-33.5*	?
CCOCCCNCc1ccc(C(=O)O)cc1	nt	?	nt	nt	3.7	nt
O=C(NCc1cccs1)c1ccc(Cn2c(SCc3ccc(F)cc3)nc3cccnc32)cc1	?	-0.5%	-0.1%	0.1%	0.4	?
C/C(=N\Nc1ccccc1)c1cccc([N+](=O)[O-])c1	nt	6.31µM*	nt	nt	14.3	nt
C[N+](C)(CC#CCCCCCCC#CC[N+](C)(C)Cc1ccccc1)Cc1ccccc1	nt	?	nt	nt	-7.5	nt
O=C(NCCCO)c1nc(Cc2c[nH]c3ccccc23)no1	nt	-6.2%	nt	nt	-6.4	nt
COc1ccc(OC)c(-c2cc(C3CCN(c4cc(Cl)nc(N)n4)CC3)[nH]n2)c1	?	19.0%	7.5%	1.6%	1.4	-17.4%
Cc1ccc2[nH]c(C)c(CC(=O)NCc3cn4ccc(C)cc4n3)c2c1	nt	14.2%	nt	nt	4.1	nt
COc1ccccc1OCC(=O)NNC(=O)C1CCN(c2ncnc3sc(C)c(C)c23)CC1	23.1µM*	-4.7%	13.3%	-0.3%	-3.8	0.4%
CNC(=O)NC(=O)C(C)OC(=O)c1ccc(COc2ccc3c(C)cc(=O)oc3c2)cc1 (stereo not drawn)	nt	?	nt	nt	0.3	nt
O=C(CCS(=O)(=O)Cc1ccccc1)Nc1ncc([N+](=O)[O-])s1	?	436.3%	17.7%	12.6µM*	-9.4	-9.9%
COc1ccccc1Oc1nc2c(c(=O)n(C)c(=O)n2C)n1Cc1cccc(Br)c1	16.4µM*	-4.3%	-4.3%	-0.1%	-0.5	-0.2%
CC(C)(C)c1ccc(OCc2nn3c(CN4CCOCC4)nnc3s2)cc1	nt	?	nt	nt	1.6	nt
CCN(C(=O)c1sc2nc3n(c(=O)c2c1C)CCCCC3)c1ccccc1	nt	8.6%	nt	nt	3.6	nt
CCCN1C(=O)c2ccccc2NC1c1ccc(OC)c(COc2cccc(C)c2C)c1 (stereo not drawn)	25.9µM*	nt	nt	nt	0.7	-7.7%
Cc1ccc(-c2nc3cc(NC(=O)c4cc(Br)ccc4Cl)ccc3o2)cc1	-7.9%	39.8µM*	-1.9%	3.2%	-3.3	0.8%
Cc1ccc(-c2cc(C(=O)N(C)C)c3ccccc3n2)c(C)c1	nt	52.5%	nt	nt	-9.5	nt
